Results filed as inconclusive are left out. Active and inactive are the calls of the source.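 How the source made its calls, unless noted: active means inhibition above the screen-wide mean plus 3 SD, about 51%; inactive means the rest.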

The values that follow come from PubChem BioAssay.

A short description of assay [1]: rapamycin-like changes in RPL19A-GFP expression – cell-based, S. cerevisiae, multiplex flow cytometry, primary screen (AID 1862; in the data active means percent of DMSO control GFP below about 86%;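 further: lower values mimic rapamycin by blocking the RPL19A rise seen in DMSO cells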). Conditions: S. cerevisiae RPL19A-GFP strain, flow cytometry fluorescence, 3 h; at 10 µM; stronger effect = lower value. For orientation: Flow cytometry measures light scatter and fluorescence of single cells or particles in a stream.
A short description of assay [2]: TOR pathway GLN3 branch reporter MEP2-GFP changes – S. cerevisiae, multiplex flow cytometry, primary screen (AID 1867;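 active means GFP response, as percent of the DMSO control, above the screen-wide mean plus 3 SD, about 139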;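 further: median GFP channel fluorescence of barcode-gated MEP2-GFP cells measured by flow cytometry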). Conditions: S. cerevisiae MEP2-GFP strain, 3 h, at 10 µM, stronger effect = higher value, 100% means same as DMSO wells.
Assay [3] in a line: TOR pathway RTG branch CIT2 reporter changes – S. cerevisiae, GFP fusion, multiplex flow cytometry, primary screen (AID 1870;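 active means percent response above a set limit, the screen-wide mean plus 3 SD, cut at about 130% in these data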;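 further: barcoded CIT2-GFP strain pooled with four other GFP strains with rapamycin as positive control; median GFP fluorescence per well over plate mean of DMSO wells so 100% = DMSO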). Conditions: S. cerevisiae CIT2-GFP expression, 3 h, at 10 µM, stronger effect = higher value.
A short description of assay [4]: TOR pathway LAP4-GFP level changes – S. cerevisiae, multiplex flow cytometry, primary screen (AID 1873;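 active means GFP signal, as percent of the solvent control, above the screen mean plus 3 SD, about 149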). Conditions: S. cerevisiae LAP4-GFP expression, 3 h, at 10 µM, stronger effect = higher value.
Assay [5] can be described thus: reduced mouse 2C T cell binding to pMHC/ICAM-1 vesicles – MLPCN validation set, flow cytometry, LFA-1/ICAM-1 modulator project, pilot screen (AID 2523;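 active means response below a set limit, under 55% cells CD8-positive and vesicle-bound, and CD8 cells' 90th-percentile brightness under 279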;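 on vesicle binding response: mean PE anti-B7-1 fluorescence of CD8+ cells relative to row control; 100% = QL9-loaded vesicles with DMSO vehicle in the same plate row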). Conditions: 2C mouse CD8+ T cells, at 7 µM, stronger effect = lower value; double positive events: measured here: CD8+/vesicle+ event percentage.
Assay [6] has as its target Integrin beta-1 (Homo sapiens) + Integrin alpha-4 (Homo sapiens) (UniProt P13612+P05556). The assay is described as follows: alpha4beta1 integrin LIBS antibody binding reduction – U937 cells, HUTS-21 mAb, flow cytometry, validation set, VLA-4 allosteric modulator project, pilot screen (AID 2674;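 active means inhibition above 50%, about 3 SD of the validation set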;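 further: antibody binding induced by the VLA-4 ligand LDV present at three times its Kd; 0% = LDV ligand with antibody and no compound and 100% = antibody without LDV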). Conditions: HUTS-21 LIBS mAb binding, at 6.7 µM, stronger effect = higher value, binding induced by LDV ligand.

The nature of assay [7]: calorie-restriction mimetic ROS inhibitors, yeast – validation compound set, pilot screen (AID 2706;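 active means superoxide response below 65% of plate, a cut near 3 SD across the whole screen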;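 further: yeast exposed to compound for one week at 30 degrees C before staining; 100% = mean of all compound wells on the same plate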). Conditions: S. cerevisiae aging, superoxide DHE fluorescence; at 10 µM, stronger effect = lower value.
Assay [8] concerns the target Beta-adrenergic receptor kinase 1 (Homo sapiens) (UniProt P25098). In words: GRK2 binders displacing RNA aptamer, biochemical, validation, human GRK2, bead flow cytometry (AID 488806;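 active means aptamer binding inhibition above 30%, about 3 SD of noise from non-fluorescent compounds; inactive means inhibition at or below 30%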). Conditions: bead-bound GRK2, FAM-aptamer displacement, at 10 µM, stronger effect = higher value.
Assay [9] concerns the target Beta-2 adrenergic receptor (Homo sapiens) (UniProt P07550). In words: agonist-induced loss of surface beta2AR – cell-based, FAP fluorogen, flow cytometry, validation set, pilot screen (AID 504459;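 active means percent response above 42, roughly 3 SD of non-fluorescent test compounds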;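 further: agonist-driven loss of surface beta2AR via internalization measured by FAP dye flow cytometry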). Conditions: Am2.2-beta2AR cells, at 10 µM, stronger effect = higher value.
For assay [10], the target named is AP-2 complex subunit beta (Homo sapiens) (UniProt P63010). In words: beta-arrestin/AP2 interaction blockers – biochemical, validation set, GST-AP2 beads, flow cytometry, pilot screen (AID 504541;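 active means inhibition above 54%, about 3 SD of non-fluorescent compounds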;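 further: AP2 carries R879A mutation and is captured from E. coli lysate; bead-bound FITC arrestin peptide fluorescence measuring arrestin peptide binding to AP2; 0% = DMSO wells and 100% = excess unlabeled arrestin peptide control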). Conditions: FITC arrestin peptide, at 10 µM, stronger effect = higher value, AP2 beta2 appendage fragment, R879A mutant.
Chain of AP-2 complex subunit beta (Homo sapiens) (P63010 whole entry, looked up, the tested form may be a part, one chain of several): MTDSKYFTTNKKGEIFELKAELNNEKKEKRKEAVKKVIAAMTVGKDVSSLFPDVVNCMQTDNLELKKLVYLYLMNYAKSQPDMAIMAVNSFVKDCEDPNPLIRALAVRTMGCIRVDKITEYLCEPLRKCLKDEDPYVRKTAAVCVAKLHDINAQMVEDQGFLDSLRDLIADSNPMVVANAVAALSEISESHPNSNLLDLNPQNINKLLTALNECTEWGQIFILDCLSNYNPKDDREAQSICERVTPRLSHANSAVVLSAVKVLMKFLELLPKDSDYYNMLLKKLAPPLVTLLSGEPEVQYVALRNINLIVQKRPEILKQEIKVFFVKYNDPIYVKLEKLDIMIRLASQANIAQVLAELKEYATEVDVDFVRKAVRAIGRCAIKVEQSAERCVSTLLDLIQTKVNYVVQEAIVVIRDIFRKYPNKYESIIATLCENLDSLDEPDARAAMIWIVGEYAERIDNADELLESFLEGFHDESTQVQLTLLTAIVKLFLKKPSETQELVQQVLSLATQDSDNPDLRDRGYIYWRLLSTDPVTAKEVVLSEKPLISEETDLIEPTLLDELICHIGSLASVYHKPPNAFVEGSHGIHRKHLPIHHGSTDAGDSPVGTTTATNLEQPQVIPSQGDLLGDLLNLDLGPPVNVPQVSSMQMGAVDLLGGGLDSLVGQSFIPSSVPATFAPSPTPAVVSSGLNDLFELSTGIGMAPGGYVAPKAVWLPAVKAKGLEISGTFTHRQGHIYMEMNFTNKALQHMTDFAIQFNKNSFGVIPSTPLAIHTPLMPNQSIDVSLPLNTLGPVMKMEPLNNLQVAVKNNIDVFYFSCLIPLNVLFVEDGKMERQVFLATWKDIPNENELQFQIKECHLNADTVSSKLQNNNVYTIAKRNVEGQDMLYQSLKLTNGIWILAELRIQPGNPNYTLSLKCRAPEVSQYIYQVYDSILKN
Assay [11] is described as follows: cytosolic pH regulators acting via V-ATPase – S. cerevisiae, pHLuorin, HTS validation (AID 504600; in the data active means response above about 15%;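 further: plate controls were DMSO for no effect and reference compound for full effect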). Conditions: V-ATPase proton transport, at 10 µM, stronger effect = higher value.
The test system of assay [12] is anti-desmoglein-3 scFv antibody binding to human DSG3. In words: blockers of pathogenic pemphigus antibody–desmoglein-3 binding – biochemical, validation compound set, bead-based, flow cytometry, pilot screen (AID 588368;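 active means binding below the plate cutoff, the plate median minus 3 SD, with a reading above zero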;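 further: signal is the median channel fluorescence of bead-bound GFP antibody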). Conditions: Protein G beads, DSG3-Fc, scFv-GFP binding, at 10 µM, stronger effect = lower value.
The nature of assay [13]: Nile Red efflux blockade in pump-expressing yeast – validation compound set, multiplex, phenotypic, pilot screen (AID 588506;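 active means efflux inhibition above 0.42, the validation set average plus 4 SD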;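 further: Nile Red retained in cells so higher fluorescence means more efflux inhibition; 0 = negative control wells and 1 = enniatin B 25 µM full block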). Conditions: S. cerevisiae pump-expressing triplex, Nile Red efflux flow cytometry; at 10 µM; stronger effect = higher value; the pumps come from Candida albicans.
The target of assay [14] is ATP-binding cassette sub-family B member 6 (Homo sapiens) (UniProt Q9NP58). The assay is described as follows: blockers of ABCB6-driven porphyrin uptake – K562-ABCB6 cells, flow cytometry, validation set, pilot screen (AID 588550).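 Further: 0% = DMSO wells and 100% = benzethonium chloride 70 µM positive control.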 Conditions: K562-ABCB6 porphyrin accumulation, 1 h, at 10 µM, stronger effect = higher value.
Chain of ATP-binding cassette sub-family B member 6 (Homo sapiens) (Q9NP58 whole entry, looked up): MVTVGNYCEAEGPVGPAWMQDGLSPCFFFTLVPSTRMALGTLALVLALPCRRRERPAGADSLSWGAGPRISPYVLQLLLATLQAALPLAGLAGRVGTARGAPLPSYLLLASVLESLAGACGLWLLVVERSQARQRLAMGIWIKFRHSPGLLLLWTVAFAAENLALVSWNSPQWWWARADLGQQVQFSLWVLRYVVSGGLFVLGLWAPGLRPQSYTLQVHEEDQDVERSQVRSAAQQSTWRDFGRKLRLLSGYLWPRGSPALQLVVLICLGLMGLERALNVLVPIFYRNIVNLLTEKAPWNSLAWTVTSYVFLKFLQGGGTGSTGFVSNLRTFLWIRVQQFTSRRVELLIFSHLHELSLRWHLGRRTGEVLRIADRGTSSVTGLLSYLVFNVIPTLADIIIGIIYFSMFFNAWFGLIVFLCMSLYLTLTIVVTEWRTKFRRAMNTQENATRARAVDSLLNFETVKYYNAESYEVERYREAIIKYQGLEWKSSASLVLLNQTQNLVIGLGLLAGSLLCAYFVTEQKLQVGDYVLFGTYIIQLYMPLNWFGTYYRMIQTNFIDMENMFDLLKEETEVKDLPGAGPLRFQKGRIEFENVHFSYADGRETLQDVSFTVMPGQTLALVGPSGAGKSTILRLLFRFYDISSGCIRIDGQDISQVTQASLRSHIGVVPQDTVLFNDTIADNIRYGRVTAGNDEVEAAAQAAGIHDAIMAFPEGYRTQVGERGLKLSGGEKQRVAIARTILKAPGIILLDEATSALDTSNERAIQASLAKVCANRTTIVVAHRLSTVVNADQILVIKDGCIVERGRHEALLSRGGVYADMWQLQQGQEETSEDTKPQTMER
The nature of assay [15]: AML differentiation inducers, ER-HoxA9 marrow cells – cell-based, GFP/MAC1 double positive, flow cytometry, validation set, primary screen (AID 588685;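 active means differentiation response of at least 50%, scaled between solvent and reference control, from cells with both markers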;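 further: compound exposure lasts four days before antibody staining and flow analysis; 0% = DMSO wells and 100% = 5 µM fulvestrant positive control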). Conditions: stronger effect = higher value, normalized: vehicle 0, fulvestrant 100.
A short description of assay [16]: yeast AGP1-GFP level changes, GLN3 branch – cell-based, multiplex flow cytometry, S. cerevisiae, primary screen (AID 1887;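 active means GFP signal above the screen-wide mean plus 3 SD, that is over about 124.5% of the solvent control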;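 further: AGP1-GFP fusion strain of S. cerevisiae within a five-strain barcoded multiplex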). Conditions: 3 h, at 10 µM, stronger effect = higher value.

Chain of Integrin beta-1 (Homo sapiens) + Integrin alpha-4 (Homo sapiens) (P05556 whole entry, looked up): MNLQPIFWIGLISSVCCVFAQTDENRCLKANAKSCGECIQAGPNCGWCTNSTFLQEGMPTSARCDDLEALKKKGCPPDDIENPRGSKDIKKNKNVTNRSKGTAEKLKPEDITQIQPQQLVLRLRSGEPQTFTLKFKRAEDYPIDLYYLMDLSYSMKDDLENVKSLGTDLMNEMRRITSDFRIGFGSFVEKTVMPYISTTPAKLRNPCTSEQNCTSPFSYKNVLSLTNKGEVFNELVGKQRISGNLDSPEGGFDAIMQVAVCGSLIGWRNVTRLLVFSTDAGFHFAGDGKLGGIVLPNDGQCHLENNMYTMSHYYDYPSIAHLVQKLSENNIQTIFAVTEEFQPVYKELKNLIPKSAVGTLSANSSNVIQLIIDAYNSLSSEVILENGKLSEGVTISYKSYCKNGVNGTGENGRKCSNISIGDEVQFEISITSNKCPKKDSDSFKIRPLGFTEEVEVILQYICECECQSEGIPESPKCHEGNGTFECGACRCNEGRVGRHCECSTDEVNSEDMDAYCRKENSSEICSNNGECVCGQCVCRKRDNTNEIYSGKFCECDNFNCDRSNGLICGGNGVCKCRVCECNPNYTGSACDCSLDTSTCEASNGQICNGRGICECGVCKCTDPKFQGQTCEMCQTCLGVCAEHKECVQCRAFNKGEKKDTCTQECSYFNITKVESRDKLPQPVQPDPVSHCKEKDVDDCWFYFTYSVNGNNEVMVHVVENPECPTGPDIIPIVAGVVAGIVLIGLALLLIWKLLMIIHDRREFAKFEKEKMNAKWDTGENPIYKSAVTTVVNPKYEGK
Chain of Integrin beta-1 (Homo sapiens) + Integrin alpha-4 (Homo sapiens) (P13612 whole entry, looked up): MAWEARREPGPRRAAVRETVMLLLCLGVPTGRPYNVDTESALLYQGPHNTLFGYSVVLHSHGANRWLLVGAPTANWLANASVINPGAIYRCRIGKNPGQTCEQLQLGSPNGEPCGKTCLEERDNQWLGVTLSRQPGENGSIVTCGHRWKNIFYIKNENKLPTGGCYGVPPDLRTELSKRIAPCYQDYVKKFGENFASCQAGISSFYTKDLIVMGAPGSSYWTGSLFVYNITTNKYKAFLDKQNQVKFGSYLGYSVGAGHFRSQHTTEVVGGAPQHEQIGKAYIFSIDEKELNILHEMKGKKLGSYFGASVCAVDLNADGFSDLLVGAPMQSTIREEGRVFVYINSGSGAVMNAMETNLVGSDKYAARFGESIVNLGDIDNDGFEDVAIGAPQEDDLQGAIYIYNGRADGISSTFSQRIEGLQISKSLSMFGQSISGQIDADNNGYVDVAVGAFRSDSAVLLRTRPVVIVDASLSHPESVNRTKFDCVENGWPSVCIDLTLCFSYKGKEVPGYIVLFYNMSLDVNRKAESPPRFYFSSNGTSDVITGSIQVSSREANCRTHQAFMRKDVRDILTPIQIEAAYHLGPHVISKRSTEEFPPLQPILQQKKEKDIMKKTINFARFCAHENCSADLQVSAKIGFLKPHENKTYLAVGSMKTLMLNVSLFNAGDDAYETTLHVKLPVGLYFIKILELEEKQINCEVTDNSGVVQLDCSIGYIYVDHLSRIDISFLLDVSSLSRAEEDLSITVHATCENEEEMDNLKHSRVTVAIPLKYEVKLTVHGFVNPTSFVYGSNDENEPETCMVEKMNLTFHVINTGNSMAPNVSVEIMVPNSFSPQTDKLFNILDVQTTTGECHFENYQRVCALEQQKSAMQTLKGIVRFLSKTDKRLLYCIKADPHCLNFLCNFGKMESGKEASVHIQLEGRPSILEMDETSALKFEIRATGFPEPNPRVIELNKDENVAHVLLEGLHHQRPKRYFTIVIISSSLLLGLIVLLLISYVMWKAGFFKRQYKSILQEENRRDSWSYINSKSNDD
Chain of Beta-adrenergic receptor kinase 1 (Homo sapiens) (P25098 whole entry, looked up): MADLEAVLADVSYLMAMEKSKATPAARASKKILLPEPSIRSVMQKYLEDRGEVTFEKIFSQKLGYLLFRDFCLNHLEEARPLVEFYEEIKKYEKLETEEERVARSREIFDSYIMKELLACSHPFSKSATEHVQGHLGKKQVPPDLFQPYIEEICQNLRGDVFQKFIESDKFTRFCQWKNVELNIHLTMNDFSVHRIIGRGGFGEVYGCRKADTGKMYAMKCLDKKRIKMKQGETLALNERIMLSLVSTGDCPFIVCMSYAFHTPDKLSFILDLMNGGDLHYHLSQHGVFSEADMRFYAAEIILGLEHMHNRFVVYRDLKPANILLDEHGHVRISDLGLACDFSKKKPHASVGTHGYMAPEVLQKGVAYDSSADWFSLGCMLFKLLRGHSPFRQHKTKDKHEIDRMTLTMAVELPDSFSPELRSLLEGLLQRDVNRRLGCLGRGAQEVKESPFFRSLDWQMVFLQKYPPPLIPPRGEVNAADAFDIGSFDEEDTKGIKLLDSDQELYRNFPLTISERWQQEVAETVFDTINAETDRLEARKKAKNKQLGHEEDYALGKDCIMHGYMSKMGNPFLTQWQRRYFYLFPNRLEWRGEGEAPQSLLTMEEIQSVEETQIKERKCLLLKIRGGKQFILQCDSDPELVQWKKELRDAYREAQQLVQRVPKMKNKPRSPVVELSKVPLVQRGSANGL
Chain of Beta-2 adrenergic receptor (Homo sapiens) (P07550 whole entry, looked up): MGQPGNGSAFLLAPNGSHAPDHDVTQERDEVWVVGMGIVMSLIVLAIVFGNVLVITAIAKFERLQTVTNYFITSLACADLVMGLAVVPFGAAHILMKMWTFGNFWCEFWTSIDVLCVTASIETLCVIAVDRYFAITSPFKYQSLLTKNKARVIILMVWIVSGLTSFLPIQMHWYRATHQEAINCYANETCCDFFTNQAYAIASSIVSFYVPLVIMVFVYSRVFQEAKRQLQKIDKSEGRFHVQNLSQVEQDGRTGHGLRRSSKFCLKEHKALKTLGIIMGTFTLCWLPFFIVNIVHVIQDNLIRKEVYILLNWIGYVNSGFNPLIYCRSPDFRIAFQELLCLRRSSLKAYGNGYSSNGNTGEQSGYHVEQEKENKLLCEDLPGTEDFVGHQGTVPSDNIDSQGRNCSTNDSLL

As usually defined, the inhibition is the relative decrease from the control value, in per cent. With `CC[C@H]1OC(=O)[C@H](C)[C@@H](O[C@H]2C[C@@](C)(OC)[C@@H](O)[C@H](C)O2)[C@H](C)[C@@H](O[C@@H]2O[C@H](C)C[C@H](N(C)C)[C@H]2O)[C@](C)(O)C[C@@H](C)[C@@H]2N[C@@H](COCCOC)O[C@H]([C@H]2C)[C@]1(C)O`, the percent of DMSO control GFP in assay [1] was 95% (inactive). Besides, the GFP response vs DMSO was 130% (inactive) in assay [2] and 79.2% (inactive) in [4]. In addition, the percent response of DMSO control in assay [3] is 95.2% (inactive). Moreover, the double positive events in assay [5] amounted to 63.9%. Also, the vesicle binding response in [5] is 137% (inactive). Also, the inhibition in [6] was 6.46% (inactive); in assay [10] it was -5.27% (inactive); in assay [14], 8% (inactive). Moreover, the superoxide response (% of plate) in assay [7] is 106% (inactive). Also, in assay [8], the aptamer binding inhibition was 29% (inactive). The response in [9] is -13.2% (inactive); in assay [11], 32.7% (active). In addition, the binding (% of control) in [12] is 103% (inactive). The efflux inhibition (fraction of control) in assay [13] is -0.31 (inactive). For the same compound, the differentiation response in [15] is -4.91% (inactive).

As for `O=C(OCC1OC2OC3(CCCCC3)OC2C2OC3(CCCCC3)OC12)c1ccccc1` (stereo not given), the percent of DMSO control GFP in assay [1] is 90.9% (inactive). Also, the results for the GFP response vs DMSO in assay [2] and in assay [4] were 104% (inactive) and 76.5% (inactive), respectively. For the same compound, the percent response of DMSO control in [3] is 116% (inactive). Moreover, the double positive events in assay [5] was 60.9%. Moreover, the vesicle binding response in [5] was 154% (inactive). The inhibition in assay [6] is 5.49% (inactive); in [10] it was 5.67% (inactive); in assay [14] it was 5% (inactive). For the same compound, the superoxide response (% of plate) in assay [7] was 102% (inactive). The aptamer binding inhibition in assay [8] was 5% (inactive). Further, the response was 11.7% (inactive) in [9] and 1.42% (inactive) in assay [11]. Besides, the binding (% of control) in [12] is 128% (inactive). Besides, the efflux inhibition (fraction of control) in assay [13] was 0.09 (inactive). In assay [15], the differentiation response was -0.82% (inactive).

`O=P(O)(O)CP(=O)(O)O`: the percent of DMSO control GFP in assay [1] is 91.9% (inactive). For the same compound, in assay [3], the percent response of DMSO control was 90.5% (inactive). For the same compound, the GFP response vs DMSO in [4] is 123% (inactive). Further, in assay [16], the GFP response, % of DMSO is 122% (inactive). Further, in assay [5], the double positive events worked out at 61.8%. In assay [5], the vesicle binding response is 178% (inactive). For the same compound, the figures for the inhibition in assay [6], in assay [10] and in assay [14] were 22.7% (inactive), -22.1% (inactive) and -3% (inactive), respectively. For the same compound, the superoxide response (% of plate) in assay [7] was 93% (inactive). For the same compound, the aptamer binding inhibition in [8] was 0% (inactive). Also, the response was -17.7% (inactive) in assay [9] and -0.51% (inactive) in [11]. Further, the binding (% of control) in [12] is 101% (inactive). Also, the efflux inhibition (fraction of control) in assay [13] was 0 (inactive). In [15], the differentiation response was 28.5% (inactive).

As to `COc1cccc(N2C(=O)[C@H]3C(C(=O)c4cnccn4)=NN[C@H]3C2=O)c1`, the percent of DMSO control GFP in [1] was 93.5% (inactive). Besides, the GFP response vs DMSO in [2] is 123% (inactive); in assay [4] it was 79.8% (inactive). For the same compound, in assay [3], the percent response of DMSO control was 111% (inactive). This compound displayed a double positive events in [5] of 63.5%. Besides, the vesicle binding response in assay [5] was 191% (inactive). Further, the figures for the inhibition in assay [6], in assay [10] and in assay [14] were 14.2% (inactive), -1.17% (inactive) and 8% (inactive), respectively. In addition, the superoxide response (% of plate) in assay [7] was 106% (inactive). The aptamer binding inhibition in assay [8] is 2% (inactive). Also, the values for the response in [9] and in assay [11] were -6.07% (inactive) and -1.86% (inactive), respectively. Further, the binding (% of control) in assay [12] is 98.9% (inactive). The efflux inhibition (fraction of control) in [13] was -0.13 (inactive). Further, the differentiation response in [15] is -4.91% (inactive).

In the case of `C[C@]12C=CC(=O)C=C1CCC1C3CC[C@](O)(C(=O)CO)[C@@]3(C)CC3OC312` (stereo not given in full), the percent of DMSO control GFP in assay [1] is 102% (inactive). In addition, the percent response of DMSO control in [3] is 95.8% (inactive). Moreover, the GFP response vs DMSO in [4] is 85.4% (inactive). In addition, in assay [16], the GFP response, % of DMSO is 101% (inactive). The compound also yielded a double positive events in assay [5] of 76.1%. Besides, the vesicle binding response in [5] is 298% (inactive). The inhibition in assay [6] was 5.03% (inactive); in assay [10], -1.32% (inactive); in assay [14] it was 113% (active). The superoxide response (% of plate) in assay [7] was 87.7% (inactive). Moreover, in assay [8], the aptamer binding inhibition is 2% (inactive). For the same compound, the response in assay [9] was 2.49% (inactive); in [11] it was -0.61% (inactive). Further, in assay [12], the binding (% of control) is 102% (inactive). Further, the efflux inhibition (fraction of control) in assay [13] is 0.22 (inactive). Moreover, the differentiation response in assay [15] was -13.6% (inactive).
